Results on 5 molecules are retold here after publication PMC11062922 (Nature Chemical Biology, 2023).

Like-named read-outs stand apart in the source and are kept apart here.

What all share (set-up): species or system human, MV4-11 + K-562 + COLO205 + SK-N-BE2 + OVCAR-8
For one experiment, the system named is ACVR1B. The following applies: read-out: apparent Kd, compound concentrations: 100 nM and 1000 nM (sheet 'Samples'), n = 1.
A further experiment has as its system ACVR1. The following applies: read-out: apparent Kd, compound concentrations: 100 nM and 1000 nM (sheet 'Samples'), n = 1.
In another experiment the test system is ACVR2B. The following applies: read-out: apparent Kd, compound concentrations: 100 nM and 1000 nM (sheet 'Samples'), n = 1.
The next experiment deals with ADCK3. Particulars: read-out: apparent Kd, compound concentrations: 100 nM and 1000 nM (sheet 'Samples'), n = 1.
The next experiment relates to RET. The following applies: read-out: apparent Kd; compound concentrations: 100 nM and 1000 nM (sheet 'Samples'), CATDS: 0.12802615197662401; n = 1.
The next experiment has as its system RIPK2. Particulars: read-out: apparent Kd, compound concentrations: 100 nM and 1000 nM (sheet 'Samples'), n = 1.
In another experiment the test system is RIPK3. Particulars: read-out: apparent Kd; compound concentrations: 100 nM and 1000 nM (sheet 'Samples'), CATDS: 9.0295884260328696E-2; n = 1.
The subject of a further experiment is TGFBR1. The following applies: read-out: apparent Kd, compound concentrations: 100 nM and 1000 nM (sheet 'Samples'), n = 1.
A further experiment concerns ADRBK1. Particulars: read-out: apparent Kd; compound concentrations: 100 nM and 1000 nM (sheet 'Samples'), CATDS: 7.2370560484510002E-2; n = 1.
The next experiment concerns BMPR1A. Particulars: read-out: apparent Kd; compound concentrations: 100 nM and 1000 nM (sheet 'Samples'), CATDS: 0.17247820312197201; n = 1.
The test system of a further experiment is BMPR1B. The following applies: read-out: apparent Kd; compound concentrations: 100 nM and 1000 nM (sheet 'Samples'), CATDS: 0.14495542747652801; n = 1.
The test system of another experiment is ZAK. The following applies: read-out: apparent Kd; compound concentrations: 100 nM and 1000 nM (sheet 'Samples'), CATDS: 6.5320579429353404E-2; n = 1.
The next experiment deals with AKT2. Particulars: read-out: apparent Kd; compound concentrations: 100 nM and 1000 nM (sheet 'Samples'), CATDS: 0.130692249594417; n = 1.
A further experiment relates to PIK3CA. The following applies: read-out: apparent Kd; compound concentrations: 100 nM and 1000 nM (sheet 'Samples'), CATDS: 0.46102021867548298; n = 1.
For the next experiment, the system named is PIM2. The following applies: read-out: apparent Kd; compound concentrations: 100 nM and 1000 nM (sheet 'Samples'), CATDS: 0.15422664553474699; n = 1.
In the next experiment the test system is PRKAG2. The following applies: read-out: apparent Kd; compound concentrations: 100 nM and 1000 nM (sheet 'Samples'), CATDS: 0.141920033586769; n = 1.
A further experiment relates to CIT. The following applies: read-out: apparent Kd; compound concentrations: 100 nM and 1000 nM (sheet 'Samples'), CATDS: 0.11106465565946499; n = 1.
In another experiment the test system is CSNK1D. Particulars: read-out: apparent Kd, compound concentrations: 100 nM and 1000 nM (sheet 'Samples'), n = 1.
The test system of another experiment is GRK6. Particulars: read-out: apparent Kd; compound concentrations: 100 nM and 1000 nM (sheet 'Samples'), CATDS: 0.11057023586935499; n = 1.
In another experiment the test system is MAPK14. Particulars: read-out: apparent Kd, compound concentrations: 100 nM and 1000 nM (sheet 'Samples'), n = 1.
The next experiment relates to MAPKAPK2. The following applies: read-out: apparent Kd, compound concentrations: 100 nM and 1000 nM (sheet 'Samples'), n = 1.
A further experiment has as its system PKN3. Particulars: read-out: apparent Kd; compound concentrations: 100 nM and 1000 nM (sheet 'Samples'), CATDS: 0.17855560727929401; n = 1.
In a further experiment the test system is AGPS. The following applies: read-out: apparent Kd; compound concentrations: 100 nM and 1000 nM (sheet 'Samples'), CATDS: 9.4477869255485902E-2; n = 1.
For the next experiment, the system named is CSNK1E. Particulars: read-out: apparent Kd; compound concentrations: 100 nM and 1000 nM (sheet 'Samples'), CATDS: 9.3377022470402096E-2; n = 1.
The next experiment concerns ILK. The following applies: read-out: apparent Kd; compound concentrations: 100 nM and 1000 nM (sheet 'Samples'), CATDS: 9.8525851125826097E-2; n = 1.
The subject of the next experiment is MDN1. Particulars: read-out: apparent Kd; compound concentrations: 100 nM and 1000 nM (sheet 'Samples'), CATDS: 9.4286494514119495E-2; n = 1.
In the next experiment the test system is TESK2. Particulars: read-out: apparent Kd; compound concentrations: 100 nM and 1000 nM (sheet 'Samples'), CATDS: 9.9817052034954598E-2; n = 1.

As for `Cl.c1ccc(-c2ccc3c(Nc4ccc5[nH]ncc5c4)ccnc3c2)nc1` [GW440137A], the potency estimated from few doses in the experiment with ACVR1B (CATDS: 0.112387102296717) is 766 nM; in the experiment on ACVR1 (CATDS: 0.106513578189519), 904 nM; in the experiment on ACVR2B (CATDS: 0.67382048852526699) it was 11.9 nM; with ADCK3 (CATDS: 9.7735008507333701E-2), 1200 nM; in the experiment with RET it was 525 nM; in the experiment on RIPK2 (CATDS: 0.29852587031983902), 58.9 nM. For the same molecule, the potency estimated from few doses with RIPK3 was 1600 nM; in the experiment with TGFBR1 (CATDS: 8.5016049032497404E-2), 2060 nM.

`COc1cc(-c2cncc(-c3cnn(C4CCNCC4)c3)c2)cc(OC)c1OC` [K05908]: the potency estimated from few doses is 93.1 nM in the experiment with ACVR1B (CATDS: 0.127263158539664); 1.97 nM in the experiment on ACVR1 (CATDS: 0.77187058261615105); 1360 nM in the experiment with ACVR2B (CATDS: 7.0258773018851195E-2); 1110 nM in the experiment on ADRBK1; 42.3 nM with BMPR1A; 65 nM in the experiment with BMPR1B. In addition, the potency estimated from few doses is 49 nM with RIPK2 (CATDS: 0.16221198549174301), 181 nM with TGFBR1 (CATDS: 0.103891234408396) and 2410 nM in the experiment on ZAK.

As for `COc1ccc(-c2ccc3c(NC(=O)C4CC4)n[nH]c3n2)cc1` [SB-711237], the potency estimated from few doses is 1180 nM with ACVR1B (CATDS: 0.16866039240373501); 1590 nM in the experiment with ADCK3 (CATDS: 0.14880786658068901); 2260 nM in the experiment on AKT2; 210 nM with PIK3CA; 1450 nM in the experiment on PIM2; 1790 nM in the experiment on PRKAG2.

In the case of `CSc1cccc2c(-c3ccncn3)c(-c3ccc(F)cc3)nn12` [GW514786X], the potency estimated from few doses was 801 nM with ACVR1B (CATDS: 0.17509937322487801); 2190 nM in the experiment with CIT; 1420 nM in the experiment with CSNK1D (CATDS: 0.131295791130774); 2220 nM with GRK6; 863 nM in the experiment on MAPK14 (CATDS: 0.16800162105717001); 895 nM in the experiment with MAPKAPK2 (CATDS: 0.164691534232419). For the same molecule, the potency estimated from few doses with PKN3 was 774 nM.

For the molecule `CN1CCN(CCCNc2nccc(-c3c(-c4ccc(F)cc4)nn4cc(C(F)(F)F)ccc34)n2)CC1` [GW621581X], the potency estimated from few doses in the experiment with ACVR1B (CATDS: 0.17734677143715399) is 667 nM; in the experiment on AGPS, 2190 nM; in the experiment on CSNK1D (CATDS: 0.11827296398223) it was 1330 nM; with CSNK1E it was 2250 nM; in the experiment with ILK it was 1970 nM; in the experiment with MAPK14 (CATDS: 0.13638952707170801), 1020 nM. Also, the potency estimated from few doses was 1070 nM in the experiment on MAPKAPK2 (CATDS: 0.13321456142161001), 2200 nM in the experiment with MDN1 and 1910 nM in the experiment with TESK2.
